Source: PubChem BioAssay (NCI)
Compounds without any hit were thinned out: in the full panel of roughly 79,000, 15% have a hit. Activity calls are given as the source filed them. No stated cut-off is given here; in the data, active means growth inhibition above about 70%; inactive means the rest.

Key:
[1] = NCI Yeast Anticancer Drug Screen. Data for the rad50 strain (AID 155);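 further: 0% = growth of vehicle-only cultures of the same strain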; conditions: S. cerevisiae rad50 strain growth inhibition; at 50.0 µM; hits give high values
How it was run: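 Growth of the mutant yeast was measured after compound exposure and referenced to vehicle-treated cultures.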

[2] = NCI Yeast Anticancer Drug Screen. Data for the mec2-1 strain (AID 157); conditions: S. cerevisiae mec2-1 strain, at 50.0 µM, hits give high values
How it was run: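 Compounds were applied to mec2-1 yeast cells. Their growth was then compared with that of vehicle-treated cultures to give growth inhibition.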

[3] = NCI Yeast Anticancer Drug Screen. Data for the sgs1 mgt1 strain (AID 161);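 further: 0% = growth of cultures given vehicle only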; conditions: S. cerevisiae sgs1 mgt1 strain, at 50.0 µM, hits give high values
How it was run: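 Percent growth inhibition was derived by comparing compound-exposed mutant yeast with vehicle-exposed cultures. The strain carries alterations in DNA damage repair.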

[4] = NCI Yeast Anticancer Drug Screen. Data for the cln2 rad14 strain (AID 165);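 further: 0% = growth equal to vehicle treated cultures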; conditions: S. cerevisiae cln2 rad14 strain, at 50.0 µM, hits give high values
How it was run: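 Strain: cln2 rad14 yeast, altered in cell cycle control and DNA damage repair. Read-out: growth inhibition vs vehicle.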

[5] = NCI Yeast Anticancer Drug Screen. Data for the bub3 strain (AID 167); conditions: S. cerevisiae bub3 mutant strain, at 50.0 µM, hits give high values
How it was run: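 Whole-cell yeast assay. The mutant strain was incubated with compounds, and growth inhibition was determined by comparison with vehicle-treated cells.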

[6] = NCI Yeast Anticancer Drug Screen. Data for the mlh1 rad18 strain (AID 175); conditions: S. cerevisiae mlh1 rad18 strain growth inhibition; at 50.0 µM; hits give high values
How it was run: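 A repair-deficient yeast strain is exposed to test compound, and growth is scored relative to vehicle-treated controls.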

Measured: growth inhibition

Clc1cc2nc(C3CCCO3)[nH]c2cc1Cl (stereo unspecified)
inactive: [1] 24.3% | [2] 2.15% | [3] 29.5% | [4] 5% | [5] 19.9% | [6] 55.2%

O=C(NC1CCCCC1Cl)C1CCCCC1 (stereo unspecified)
inactive: [1] 17.1% | [2] 18.6% | [3] 2.15% | [4] 5.4% | [5] -6.7% | [6] -14.8%

Cc1cn(C2CC(O)C(CO)O2)c(=O)[nH]c1=S (stereo unspecified)
inactive: [1] 9.05% | [2] -7.25% | [3] -3.5% | [4] -37.3% | [5] 14.2% | [6] 13.2%

O=C1NN2CCCN=C2c2ncccc21
inactive: [1] 15.2% | [2] 2.1% | [3] 8.1% | [4] 17.1% | [5] 2.7% | [6] 20.8%

O=C(O)CSc1n[nH]c(-c2ccccc2O)n1
inactive: [1] -1.1% | [2] 2.5% | [3] 17.8% | [4] 17.5% | [5] 9.6% | [6] 7.25%

c1ccc2c(c1)CCc1ccccc1N=N2
inactive: [1] -8.1% | [2] -1.55% | [3] -17.1% | [4] -30.4% | [5] -1.4% | [6] 5.35%

CCCc1ccccc1NC(=O)NCCCl
inactive: [1] -1.75% | [2] -2.5% | [3] -0.5% | [4] -30.6% | [5] -12.9% | [6] 5.6%

CCN(c1ccccc1C(=O)O)S(=O)(=O)c1ccc(C)cc1
inactive: [1] 1.9% | [2] -1.95% | [3] 23.2% | [4] 27.6% | [5] 22% | [6] 11.9%

Cn1cnc2ncnc(Oc3ccc(Cl)cc3)c21
inactive: [1] -13.5% | [2] -10.3% | [3] -2.95% | [4] 4.45% | [5] -27.1% | [6] -14.1%

c1ccc(N2CCSCC2)cc1
inactive: [1] 2.95% | [2] -5.45% | [3] -21.9% | [4] -6.25% | [5] 0.3% | [6] -7.15%

N#CCC(=O)N1CCCCCCC1
inactive: [1] 20.4% | [2] -8.9% | [3] 2.7% | [4] 0% | [5] 6.05% | [6] 0%

CCCCCC(C(O)C#N)C(O)(C(F)(F)F)C(F)(F)F (stereo unspecified)
inactive: [3] 58.8%
active: [1] 94.7% | [2] 80.7% | [4] 80.6% | [5] 86.2% | [6] 98%

CC(=O)Oc1ccccc1-c1cc2ccccc2oc1=O
inactive: [1] -20.2% | [2] 20.8% | [3] 0.85% | [4] 5.15% | [5] 38.8% | [6] 11.8%

Nc1nc(NC(=O)C2=NS(=O)(=O)c3cc(S(N)(=O)=O)c(Cl)cc3N2)n[nH]1
inactive: [1] -8.9% | [2] -26.2% | [3] -3.85% | [4] 9.7% | [5] 0.7% | [6] -2.3%

O=c1c2c(-c3ccccc3)c3ccccc3nc2cnn1-c1ccccc1
inactive: [1] -18.4% | [2] -11% | [3] -18.4% | [4] -18.4% | [5] -24.9% | [6] -14.2%

CN(C)/C=C(/N=C(C#N)C#N)C1OCCO1
inactive: [1] 4.1% | [2] 8.55% | [3] -2.55% | [4] -27.1% | [5] 3.8% | [6] -1.7%

Cc1c(O)ccc(N=O)c1O
inactive: [1] 20.4% | [2] 2.6% | [3] 18.9% | [4] 35.8% | [5] -1.6% | [6] 8.15%

COc1ccc(N=Cc2c(O)ccc3ccccc23)cc1
inactive: [1] 12% | [2] 48% | [3] 43.1% | [4] 0.95% | [5] 32% | [6] 63%

O=C(CN1CCC(O)(c2ccc(F)cc2)CC1)N1CCN(C/C=C/c2ccccc2)CC1
inactive: [1] 42% | [2] 7.1% | [3] 9.8% | [4] 22.6% | [5] -1.7% | [6] 20.8%

Cc1cc(=O)c(C#N)c(C)o1
inactive: [1] 6.65% | [2] 10.2% | [3] 19.4% | [4] -2.7% | [5] -1.95% | [6] 10%

O=S(=O)(N/N=C/c1ccc(Cl)c(Cl)c1)c1ccccc1
inactive: [1] 18.9% | [2] 13.6% | [3] 9.8% | [4] -28.4% | [5] 13.1% | [6] 32.2%

COc1cc(CC2c3cc(OC)c(OC)cc3CCN2C)c(Oc2cc3c(cc2OC)-c2c(OC)c(OC)c(OC)c4c2C(C3)N(C)CC4)cc1OC (stereo unspecified)
inactive: [1] 9.7% | [2] -0.95% | [3] -7.05% | [4] 13.8% | [5] 0.3% | [6] 1.2%

O=c1[nH][nH]c(=O)c2nc3c(nc12)c1nc2c(=O)[nH][nH]c(=O)c2nc1c1nc2c(=O)[nH][nH]c(=O)c2nc31
inactive: [1] -1.6% | [2] 21.4% | [3] 21.1% | [4] -2.55% | [5] -11.1% | [6] 8.2%

CCC(=O)OCCN(C(=O)CC)c1ccccc1
inactive: [1] 35.6% | [2] 5.75% | [3] 22.2% | [4] -2.5% | [5] -0.05% | [6] 31.4%

CC/C(CC(=O)CCC(=O)Nc1ccccc1[N+](=O)[O-])=N/NC(=O)C[n+]1ccccc1
inactive: [1] -1.8% | [2] 6.9% | [3] -56.1% | [4] 16.4% | [5] -1.35% | [6] -12.7%

CCC(C(C)=O)C(C)=O
inactive: [1] -46.2% | [2] -71.5% | [3] -43.5% | [4] -24.2% | [5] -56.6% | [6] -34.4%

CC1(C)[C@@H]2C[C@H]1[C@@H](Cc1cccc(C[C@H]3c4cc(-c5ccccn5)ncc4[C@H]4C[C@@H]3C4(C)C)c1)c1cc(-c3ccccn3)ncc12
inactive: [1] 45.4% | [2] 28.2% | [3] 45.4% | [4] 16.8% | [5] 45.9% | [6] 45.4%

O=C1OC(C2OC(=O)C(=O)C2C(=O)c2cccc([N+](=O)[O-])c2)C(C(=O)c2cccc([N+](=O)[O-])c2)C1=O (stereo unspecified)
inactive: [1] 0.5% | [2] 40.9% | [3] 13.3% | [4] -33.6% | [5] -36.5% | [6] 29.6%

CC(C)(N)COC(=O)c1ccc([N+](=O)[O-])cc1
inactive: [1] 3.4% | [2] -23.7% | [3] 7.1% | [4] 0.15% | [5] 12.2% | [6] 10.2%

Oc1ccc(C2CCCC2)cc1
inactive: [1] -9.15% | [2] -30.1% | [3] -22.1% | [4] -14.7% | [5] -12.7% | [6] -17.4%

CCN(CC)C(=O)c1cccc2c1OCO2
inactive: [1] -17.7% | [2] 13.6% | [3] 2.35% | [4] 0.25% | [5] 1.4% | [6] -9.6%

CCCCCCCCNC(C(=O)c1ccccc1)c1ccccc1 (stereo unspecified)
inactive: [1] 10.1% | [2] 11.7% | [3] 16% | [4] 14% | [5] 14.2% | [6] 26.8%

Cc1cc(O)c(C(c2cccnc2)c2c(O)cc(C)[nH]c2=O)c(=O)[nH]1
inactive: [1] 1.95% | [2] -14.8% | [3] -40.1% | [4] 11.8% | [5] -30.2% | [6] 30.1%

CC(=O)O[C@H]1CC(C)(C)C(=C=C/C(C)=C/C=C/C=C/C=C(C)/C=C2C=C(/C=C/[C@@]34O[C@]3(C)C[C@@H](O)CC4(C)C)C(=O)O/2)[C@](C)(O)C1
inactive: [1] 9.55% | [2] 32.5% | [3] 0.9% | [4] 6.2% | [5] 3.6% | [6] 3.95%

COc1ccc2c(c1)CC[C@@H]1[C@@H]2CC[C@@]2(C)[C@H]1C[C@@](C)(O)[C@H]2O
inactive: [1] -5.65% | [2] 3.05% | [3] -2.45% | [4] -59.9% | [5] 10.8% | [6] -11.7%

OCc1c(CO)c(Br)c2ccccc2c1Br
inactive: [1] 11.8% | [2] 3.75% | [3] 35% | [4] -6.45% | [5] 4.9% | [6] -6.2%

Nc1ccn(C2CC3OCC3O2)c(=O)n1 (stereo unspecified)
inactive: [1] -13.2% | [2] 24.9% | [3] -1.25% | [4] -5.7% | [5] 0.95% | [6] 0.65%

O=C(O)/C(=C/c1ccccc1[N+](=O)[O-])c1cccs1
inactive: [1] 27.9% | [2] 2.25% | [3] 22.6% | [4] 21.1% | [5] -11.3% | [6] 8.9%

C=C(C)Cc1cc(C(CC)C(CC)c2ccc(O)c(CC(=C)C)c2)ccc1O (stereo unspecified)
inactive: [1] 18.6% | [2] 20.4% | [3] 47.2% | [4] 34.3% | [5] 6.25% | [6] 46%

CCCCCC(C#N)CCC(C)=O (stereo unspecified)
inactive: [1] -6.7% | [2] -9.15% | [3] -9.3% | [4] -6.2% | [5] -0.95% | [6] -10%

CC(O)C(c1ccc(N(C)C)cc1)c1ccc(N(C)C)cc1 (stereo unspecified)
inactive: [1] -6.25% | [2] 3.1% | [3] 2.35% | [4] -14.6% | [5] 6.05% | [6] 2.45%
